# The panel holds about 83,000 compounds, 20% with a hit somewhere; the sample as a whole holds those more often.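 Negative percent growth values reflect cell death: -40 means 40% of the cells present at the start died, and -100 means all died.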 A number with no mark means an inactive call. Calls of active or inactive are those of the source. Rule for the calls: active = growth percent below 10; inactive = the rest.
# System: HCT-116 colon
# Assay: NCI-60 one-dose screen, 48 h (100 = growth as untreated, 0 = no growth, -100 = all killed)
# Details: 10 µM
row,SMILES,growth
1,O=C(COc1ccc(-c2nc3ccccc3[nH]2)cc1)N=Nc1c(O)[nH]c2ccccc12,40.9%
2,C[C@]12CC[C@H]3[C@@H](CC=C4C[C@@H](O)CC[C@@]43C)[C@@H]1CC[C@@H]2C(=O)C/C=N/O,79.1%
3,COc1ccc(N2CCN(c3nc(-c4ccccc4)c(C#N)c(=O)[nH]3)CC2)cc1,89.9%
4,CCCCCCCCCCCC(=O)NCCCN(C)C,67.6%
5,COc1cccc(-c2nnc(COc3ccc(-c4nc5ccccc5[nH]4)cc3OC)o2)c1,73%
6,N/C(=N\O)c1cn(C2OC(CO)C(O)C2O)c2ncnc(N)c12 (stereo not given),9.85% (active)
7,Nc1ccc(C2=CC(c3ccc(Cl)cc3)N3C=CSC3=N2)cc1 (stereo not given),-89.3% (active)
8,O=[N+]([O-])c1cc2ncccc2c2ncccc12,53.5%
9,O=C(CCc1ccccc1)N1CCN(C(=O)CCc2ccccc2)CC1,99.6%
10,COc1ccc(CCc2nc3cc(-c4c(C)noc4C)ccc3n2CCN2CCOCC2)cc1,31.1%
11,CCOC(=O)C(=O)Cc1cccnn1,102%
12,FC(F)(F)c1ccc(-c2nc(-c3nc4cc(Cl)c(Cl)cc4[nH]3)c3ccccn23)cc1,33.8%
13,COc1cc(CSc2nc3ccc(C)cc3c(=O)n2-c2ccccc2)cc(OC)c1OC,26.6%
14,CC(C)C[C@H](NC(=O)Cn1ccc2ccccc2c1=O)B(O)O,32.3%
15,CCCCC(=O)N(c1ccc(Nc2c3ccccc3nc3cc([N+](=O)[O-])ccc23)cc1)S(C)(=O)=O,63.4%

# Reference: PubChem BioAssay (NCI)
